Measurements: PubChem BioAssay AID1159580 (chemical genetic matrix, 2015)
Several values for one entry are separate records, joined by “and”; a condition that tells them apart may be missing. Equal values may be shown once. The whole screen tested about 5,500 compounds, of which about 2,000 (36%) were called active. Inconclusive results (about 18%) are left out. No stated cut-off is given here; in the data, active means normalized growth mostly below about 0.91 (no sharp cut-off); inconclusive means no clear call, values can overlap the other calls; inactive means mostly above about 0.92. Some of the results follow.

Experiment: chemical genetic growth profiling, strain panel (AID 1159580);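 further: tested at 20 µM; growth read once vehicle control cultures reached saturation at 30 °C; 1 = growth at the plate median or of vehicle wells; lower values mean less growth of the strain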
Conditions: S. cerevisiae deletion strains, growth OD

Measured: normalized growth

NCC1CCC(C(=O)O)CC1 (stereo not drawn)
inactive: locus YAL021C, strain ccr4, active compounds read low 1 | locus YAL026C, strain drs2, active compounds read low 0.998 | locus YAL030W, strain snc1, active compounds read low 1 | locus YBL061C, strain skt5, active compounds read low 0.979 | locus YBR009C, strain hhf1, active compounds read low 0.992 | locus YBR021W, strain FUR4, active compounds read low 0.988 | locus YBR023C, strain chs3, active compounds read low 0.992 | locus YBR171W, strain sec66, active compounds read low 0.986 | locus YBR229C, strain ROT2, active compounds read low 1 | locus YBR231C, strain swc5, active compounds read low 0.988 | locus YBR279W, strain paf1, active compounds read low 1.01 | locus YCL011C, strain gbp2, active compounds read low 1 | locus YCL016C, strain dcc1, active compounds read low 0.993 | locus YCL029C, strain bik1, active compounds read low 0.982 | locus YCL061C, strain MRC1, active compounds read low 0.999 | locus YCL069W, strain vba3, active compounds read low 0.991 | locus YCR088W, strain abp1, active compounds read low 0.989 | locus YDL005C, strain med2, active compounds read low 0.974 | locus YDL035C, strain GPR1, active compounds read low 0.985 | locus YDL040C, strain nat1, active compounds read low 0.972 | locus YDL074C, strain BRE1, active compounds read low 1.04 | locus YDL101C, strain DUN1, active compounds read low 0.996 | locus YDL134C, strain PPH21, active compounds read low 0.985 | locus YDL185W, strain tfp1, active compounds read low 0.965 | locus YDL192W, strain arf1, active compounds read low 0.994 | locus YDR001C, strain nth1, active compounds read low 0.987 | locus YDR069C, strain doa4, active compounds read low 0.984 | locus YDR101C, strain arx1, active compounds read low 1 | locus YDR137W, strain rgp1, active compounds read low 1 | locus YDR150W, strain NUM1, active compounds read low 0.986 | locus YDR159W, strain sac3, active compounds read low 0.974 | locus YDR162C, strain NBP2, active compounds read low 0.973 | locus YDR195W, strain ref2 0.956 | locus YDR297W, strain sur2, active compounds read low 0.973 | locus YDR318W, strain mcm21, active compounds read low 0.978 | locus YDR334W, strain swr1, active compounds read low 1.01 | locus YDR335W, strain msn5, active compounds read low 1 | locus YDR388W, active compounds read low 0.999 | locus YDR392W, strain spt3, active compounds read low 1 | locus YDR502C, strain sam2, active compounds read low 0.996 | locus YEL003W, strain gim4, active compounds read low 0.995 | locus YEL037C, strain rad23, active compounds read low 0.991 | locus YEL061C, strain CIN8 (second series), active compounds read low 1 | locus YEL061C, strain CIN8, active compounds read low 1 | locus YER015W, strain faa2, active compounds read low 0.987 | locus YER016W, strain bim1, active compounds read low 0.971 | locus YER110C, active compounds read low 0.988 | locus YER111C, strain swi4, active compounds read low 0.978 | locus YER155C, strain BEM2 (second series), active compounds read low 0.974 | locus YER155C, strain BEM2, active compounds read low 0.995 | locus YER167W, strain BCK2, active compounds read low 0.997 | locus YFR010W, strain ubp6, active compounds read low 0.99 | locus YGL078C, strain dbp3, active compounds read low 0.998 | locus YGL086W, strain mad1, active compounds read low 1 | locus YGL173C, strain kem1, active compounds read low 0.974 | locus YGL227W, strain vid30, active compounds read low 0.998 | locus YGL240W, strain doc1, active compounds read low 0.999 | locus YGL248W, strain PDE1, active compounds read low 1.01 | locus YGL253W, strain hxk2, active compounds read low 0.977 | locus YGR078C, strain PAC10, active compounds read low 1.04 | locus YGR135W, strain pre9, active compounds read low 0.96 | locus YGR252W, strain gcn5, active compounds read low 1.02 | locus YHR013C, strain ard1, active compounds read low 0.979 | locus YHR027C, strain rpn1, active compounds read low 0.996 | locus YHR030C, strain SLT2, active compounds read low 0.98 and 1.04 | locus YHR079C, strain IRE1 (second series), active compounds read low 0.985 | locus YHR079C, strain IRE1, active compounds read low 1.06 | locus YHR094C, strain hxt1, active compounds read low 0.999 | locus YHR129C, strain ARP1, active compounds read low 0.986 | locus YHR142W, strain chs7, active compounds read low 0.994 | locus YHR200W, strain rpn10, active compounds read low 0.973 | locus YIL066C, strain RNR3, active compounds read low 1 | locus YIL073C, strain SPO22, active compounds read low 0.909 | locus YIL125W, strain kgd1, active compounds read low 0.995 | locus YIR030C, strain dcg1, active compounds read low 0.987 | locus YJL092W, strain hpr5, active compounds read low 0.986 | locus YJL095W, strain BCK1 (second series), active compounds read low 0.986 | locus YJL095W, strain BCK1, active compounds read low 1.04 and 1.01 | locus YJL115W, strain asf1, active compounds read low 0.98 | locus YJL129C, strain trk1, active compounds read low 0.997 | locus YJL134W, strain LCB3, active compounds read low 0.997 | locus YJL154C, strain vps35, active compounds read low 0.988 | locus YJL164C, strain tpk1, active compounds read low 0.985 | locus YJL166W, strain qcr8, active compounds read low 0.983 | locus YJL168C, strain set2, active compounds read low 0.999 | locus YJL187C, strain SWE1 (second series), active compounds read low 1.02 | locus YJR043C, strain POL32, active compounds read low 1 | locus YJR066W, strain TOR1, active compounds read low 0.98
